Experiment [1] concerns the target ATP-dependent 6-phosphofructokinase (Trypanosoma brucei brucei) (UniProt O15648). As to the kind of experiment: qHTS Assay to Find Inhibitors of T. brucei phosphofructokinase: hit validation (AID 492961). Also: series mostly up to about 51 µM. In outline:
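Luminescence from ADP-Glo reports ADP generated as T. brucei PFK (1.25 nM) phosphorylates 0.5 mM fructose-6-phosphate using 0.1 mM ATP. Reactions ran 45 min at room temperature, pH 8.0.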

Experiment [2] concerns the target Ubiquitin carboxyl-terminal hydrolase 1 (Homo sapiens) (UniProt O94782). As to the kind of experiment: Inhibitors of USP1/UAF1: Pilot qHTS (AID 504865).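 Also: rhodamine fluorescence freed from ubiquitin-rhodamine substrate followed over time; top concentration of the series differs between compounds; nearly all actives have a fitted effect of over 35% in size.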 In outline:
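Deubiquitinase activity followed as kinetic rhodamine fluorescence release from 150 nM Ub-Rho. 1 nM USP1/UAF1 with compound, after 15 min room-temperature preincubation, in HEPES pH 7.8 buffer containing TCEP, EDTA, BSA and Tween-20.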

Experiment [3] deals with Estrogen receptor (Homo sapiens) (UniProt P03372). As to the kind of experiment: qHTS assay for small molecule antagonists of estrogen receptor alpha signaling (AID 588513; active = well fitted curve in the direction sought with a large enough effect in the signal ratio, with a control signal flat, not every such curve was filed as active; the % refers to the signal ratio). A digest of the protocol:
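Antagonist mode: inhibition of 0.5 nM 17-beta-estradiol-driven beta-lactamase reporter in HEK 293 ER-alpha-UAS-bla cells, 18 h at 37C, CCF4 readout after 2 h at RT. Normalised to estradiol and DMSO; titration fitted to Hill.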
Background: Quantitative high-throughput screening tests each substance at several concentrations.

Experiment [4] shares this target. As to the kind of experiment: qHTS assay for small molecule agonists of estrogen receptor alpha signaling (AID 588514; calls by dose curve; also: nearly all actives have a fitted effect of over 70% in size). In outline:
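Cells were plated at 5000/well, incubated 4 hrs at 37 C, dosed with compound titration series, incubated 18 hrs at 37 C, loaded with CCF4 dye for 2 hrs at RT, then fluorescence was read.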

The target in experiment [5] is Bile acid receptor (Homo sapiens) (UniProt Q96RI1). As to the kind of experiment: qHTS assay for small molecule antagonists of farnesoid X receptor signaling (AID 588526; calls by dose curve; also: potency is read from the fitted curve at half-maximal effect). A digest of the protocol: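 Antagonist mode: titrated compounds tested against chenodeoxycholic acid stimulation (normalized to 50 uM CDCA and DMSO) in GeneBLAzer HEK293T cells for 16 h. Beta-lactamase read by CCF4 fluorescence; IC50 from Hill fits.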

The nature of experiment [6]: Validation screen for small molecules that induce genotoxicity in human embryonic kidney (HEK293T) cells expressing luciferase-tagged ELG1 (AID 493106). In outline:
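Luminescence from an ELG1-luciferase fusion serves as the read-out, rising when genetic stress elevates ELG1 protein. HEK293T reporter cells (2,000 per well) received 23 nL compound, incubated 16 hr at 37 °C, then ONE-Glo for 30 min at room temperature.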

Experiment [7] deals with ATPase family AAA domain-containing protein 5 (Homo sapiens) (UniProt Q96QE3). As to the kind of experiment: Validation screen for small molecules that inhibit ELG1-dependent DNA repair in human embryonic kidney (HEK293T) cells expressing luciferase-tagged ELG1 (AID 493107).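 Also: cells co-treated with the DNA-damaging agent 5-fluorouridine alongside compound; series mostly up to about 46 µM; inhibitors lower the ELG1-luciferase luminescence signal; nearly all actives have a fitted effect of over 70% in size.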 In outline: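 Luminescence from ONE-Glo, developed 30 min at room temperature, served as read-out of ELG1-luciferase levels. Beforehand, reporter HEK293T cells received 5-fluorouridine plus test compound for 16 hr at 37 °C.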

Experiment [8] is described as follows: Nrf2 qHTS screen for inhibitors: Validation (AID 493153; active = well fitted inhibition curve with a large enough effect in the main read-out, with a control signal flat, not every such curve was filed as active). To be noted: viability change: measured here: cytotoxicity max response. A digest of the protocol:
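Luminescence from an ARE-firefly luciferase reporter in A549 cells gives Nrf2 inhibition; an earlier CellTiter-Fluor fluorescent read flags cytotoxicity. Cells in 5% FBS OPTI-MEM received compound dilution series for 18-24 h at 37°C.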

Experiment [9] can be described thus: qHTS for Inhibitors of Cell Surface uPA Generation: Validation Assay (AID 493164). In outline: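 RAW 264.7 cells (4000/well) were plated overnight, then exposed for 18 h at 37 C, 5% CO2 to compounds in a 7-point 1:5 titration (2.45 nM–38.3 uM final). Intracellular ATP was read by ATP-Lite luminescence.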
Experiment [10] deals with Galactokinase (Homo sapiens) (UniProt P51570). As to the kind of experiment: qHTS Validation Assay for Inhibitors of Human Galactokinase (GALK) (AID 493189). In outline:
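Inhibition was measured as remaining ATP, detected by luciferase luminescence after a 1 h room-temperature reaction. Final conditions: 5 nM GALK, 100 uM galactose, 35 uM ATP, pH 8.0 HEPES buffer.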

The nature of experiment [11]: Validation screen for small molecules that induce DNA re-replication in SW480 colon adenocarcinoma cells (AID 504364). In outline:
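250 cells/well; compound pinned in; 48 hr, 37 C, 5% CO2; Hoechst added, 40 min; nuclear fluorescence imaged, 405 ex / 500-530 em; re-replication scored as increase in high-intensity nuclei.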

Experiment [12] has as its target Peptidyl-prolyl cis-trans isomerase NIMA-interacting 1 (Homo sapiens) (UniProt Q13526). As to the kind of experiment: qHTS Validation Assay to Find Inhibitors of Pin1 (AID 504536; active = well fitted inhibition curve with a large enough effect in the polarisation, with a control signal flat, not every such curve was filed as active; the % refers to the polarisation). In outline:
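Fluorescence polarization competition: compounds (titration) displace HiFluor-488-labeled Pin1-1b peptide from Pin1 (0.3 uM final) in pH 7.5 HEPES buffer with DTT, 10 min at room temperature; %Activity normalized to no-enzyme wells, curves fitted.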

Experiment [13] addresses phosphoglycerate mutase (Leishmania major) (UniProt Q4Q090). As to the kind of experiment: qHTS Validation Assay to Find Inhibitors of Phosphoglycerate Mutase (AID 504548).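 Also: end-point luminescence from Kinase-GloPlus after the PGAM reaction; series mostly up to about 58 µM.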 A digest of the protocol: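 Inhibition of L. major PGAM was assessed by Kinase-GloPlus luminescence following a 45-minute room-temperature reaction with enzyme at 1.25nM final.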
Experiment [14] in a line: qHTS for Inhibitors of ATXN expression: Validation of Cytotoxic Assay (AID 588349). In outline: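 Read-out: ATP-based luminescence (CellTiter Glo) reflecting viability of HEK293 cells after 72 hr incubation at 37 degrees C with a concentration series of each compound.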
Experiment [15] is described as follows: qHTS for Inhibitors of ATXN expression: Validation (AID 588378). Also: series mostly up to about 57 µM; nearly all actives have a fitted effect of over 75% in size. In outline:
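Luciferase luminescence (Bright-Glo) from an ATXN2-FFLuc HEK293 line after 24 h compound exposure at 37 °C, preceded by a CellTiter-Fluor fluorescence viability read. Serial dilutions of a reference ATXN2 inhibitor and a luciferase inhibitor served as controls.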

Experiment [16] has as its target Glucocorticoid receptor (Homo sapiens) (UniProt P04150). As to the kind of experiment: qHTS assay for small molecule agonists of glucocorticoid receptor signaling (AID 588532; active = well fitted curve in the direction sought with a large enough effect in the signal ratio, with a control signal flat; the % refers to the signal ratio). Conditions: HeLa MMTV-bla, beta-lactamase ratio, agonist, 18 h; stronger effect = higher value; percent of dexamethasone control, DMSO zero. In outline: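 Cells were plated and rested 3-5 h at 37 C, compounds were added in titration and incubated 18 h, then CCF4 substrate was loaded for 2 h at RT before reading blue/green fluorescence. EC50 came from Hill-equation fitting.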

Experiment [17] deals with DNA dC->dU-editing enzyme APOBEC-3G (Homo sapiens) (UniProt Q9HC16). As to the kind of experiment: qHTS for inhibitors of Vif-A3G interactions: Validation (AID 588379). A digest of the protocol:
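HeLa cells stably expressing Vif and A3G-eYFP, 700 cells/well, incubated overnight at 37 deg C, then exposed to compound overnight at 37 deg C. Inhibition of Vif-mediated degradation read as increased yellow fluorescence (Ex 488/Em 500-530) by laser-scanning cytometry.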

Several values for one entry are separate records, joined by “and”; a condition that tells them apart may be missing. Equal values may be shown once. Records with an inconclusive call do not appear. A call without a number means that no potency is given here. Activity calls are given as the source filed them. Unless noted, calls follow the shape of the dose curve; as a rule, active = well fitted curve in the direction sought with a large enough effect; inconclusive = small, poorly fitted or top-dose-only effect, or another doubt; inactive = no such curve, though single readings can be large; an effect the other way counts as inactive or inconclusive.

ATP-dependent 6-phosphofructokinase (Trypanosoma brucei brucei), sequence (O15648 whole entry, looked up): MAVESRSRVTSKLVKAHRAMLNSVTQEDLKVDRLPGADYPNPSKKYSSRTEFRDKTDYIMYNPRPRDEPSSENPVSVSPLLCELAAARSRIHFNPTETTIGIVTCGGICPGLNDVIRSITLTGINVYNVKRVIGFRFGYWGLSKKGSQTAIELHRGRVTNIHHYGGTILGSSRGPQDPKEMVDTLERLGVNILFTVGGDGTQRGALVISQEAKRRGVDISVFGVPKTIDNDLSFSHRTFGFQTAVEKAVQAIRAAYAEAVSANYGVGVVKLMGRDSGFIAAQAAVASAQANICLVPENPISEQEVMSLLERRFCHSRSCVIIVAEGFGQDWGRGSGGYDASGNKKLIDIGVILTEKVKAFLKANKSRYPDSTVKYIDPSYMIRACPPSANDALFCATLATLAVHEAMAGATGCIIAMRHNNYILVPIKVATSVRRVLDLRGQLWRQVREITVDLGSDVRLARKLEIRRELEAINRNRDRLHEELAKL
Bile acid receptor (Homo sapiens), sequence (Q96RI1 whole entry, looked up): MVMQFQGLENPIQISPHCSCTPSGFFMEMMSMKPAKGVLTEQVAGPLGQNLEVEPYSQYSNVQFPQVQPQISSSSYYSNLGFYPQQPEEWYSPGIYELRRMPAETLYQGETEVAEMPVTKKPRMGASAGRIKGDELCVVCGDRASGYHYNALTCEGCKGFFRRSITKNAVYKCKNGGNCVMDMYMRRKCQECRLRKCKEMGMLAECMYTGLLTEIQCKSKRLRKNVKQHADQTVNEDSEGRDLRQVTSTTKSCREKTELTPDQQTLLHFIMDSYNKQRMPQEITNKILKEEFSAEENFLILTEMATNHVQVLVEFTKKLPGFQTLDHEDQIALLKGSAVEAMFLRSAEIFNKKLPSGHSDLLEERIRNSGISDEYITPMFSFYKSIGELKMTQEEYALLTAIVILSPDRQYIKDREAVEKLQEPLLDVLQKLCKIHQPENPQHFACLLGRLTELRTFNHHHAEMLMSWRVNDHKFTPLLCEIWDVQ
Estrogen receptor (Homo sapiens), sequence (P03372 whole entry, looked up): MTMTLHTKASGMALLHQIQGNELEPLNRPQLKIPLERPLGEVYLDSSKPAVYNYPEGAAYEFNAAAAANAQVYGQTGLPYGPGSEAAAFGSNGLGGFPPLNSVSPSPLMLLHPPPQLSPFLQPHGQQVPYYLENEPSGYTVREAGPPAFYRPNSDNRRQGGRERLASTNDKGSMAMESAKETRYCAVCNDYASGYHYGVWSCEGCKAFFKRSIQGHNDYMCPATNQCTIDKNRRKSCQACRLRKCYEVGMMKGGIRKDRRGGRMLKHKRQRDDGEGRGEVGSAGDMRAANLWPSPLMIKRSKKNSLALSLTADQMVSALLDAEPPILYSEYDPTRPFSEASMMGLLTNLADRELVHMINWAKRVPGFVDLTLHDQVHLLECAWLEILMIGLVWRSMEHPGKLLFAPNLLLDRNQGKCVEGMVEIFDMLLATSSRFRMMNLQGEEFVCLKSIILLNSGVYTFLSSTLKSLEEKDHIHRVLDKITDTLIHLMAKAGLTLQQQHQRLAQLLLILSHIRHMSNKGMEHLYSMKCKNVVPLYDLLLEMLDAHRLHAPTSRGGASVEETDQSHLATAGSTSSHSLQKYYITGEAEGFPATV
Ubiquitin carboxyl-terminal hydrolase 1 (Homo sapiens), sequence (O94782 whole entry, looked up): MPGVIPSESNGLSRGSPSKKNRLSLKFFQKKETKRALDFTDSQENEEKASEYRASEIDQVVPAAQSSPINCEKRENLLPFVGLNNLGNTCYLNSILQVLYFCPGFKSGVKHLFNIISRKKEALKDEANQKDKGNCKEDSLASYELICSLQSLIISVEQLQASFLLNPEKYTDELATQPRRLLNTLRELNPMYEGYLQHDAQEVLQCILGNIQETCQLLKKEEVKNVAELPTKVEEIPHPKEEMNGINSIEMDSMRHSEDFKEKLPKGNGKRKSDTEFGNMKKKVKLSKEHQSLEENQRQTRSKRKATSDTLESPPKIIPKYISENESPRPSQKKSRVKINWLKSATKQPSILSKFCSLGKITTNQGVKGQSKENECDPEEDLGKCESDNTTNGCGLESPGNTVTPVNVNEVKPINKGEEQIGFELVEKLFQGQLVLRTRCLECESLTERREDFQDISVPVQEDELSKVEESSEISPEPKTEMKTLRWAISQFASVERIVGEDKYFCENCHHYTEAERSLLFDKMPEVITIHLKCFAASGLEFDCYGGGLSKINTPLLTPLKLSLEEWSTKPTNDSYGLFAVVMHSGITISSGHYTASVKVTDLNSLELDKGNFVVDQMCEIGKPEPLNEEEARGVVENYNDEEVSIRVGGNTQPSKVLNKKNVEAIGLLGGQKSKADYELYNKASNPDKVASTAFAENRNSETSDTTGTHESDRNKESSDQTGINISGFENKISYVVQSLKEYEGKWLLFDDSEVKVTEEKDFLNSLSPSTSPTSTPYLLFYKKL
DNA dC->dU-editing enzyme APOBEC-3G (Homo sapiens), sequence (Q9HC16 whole entry, looked up): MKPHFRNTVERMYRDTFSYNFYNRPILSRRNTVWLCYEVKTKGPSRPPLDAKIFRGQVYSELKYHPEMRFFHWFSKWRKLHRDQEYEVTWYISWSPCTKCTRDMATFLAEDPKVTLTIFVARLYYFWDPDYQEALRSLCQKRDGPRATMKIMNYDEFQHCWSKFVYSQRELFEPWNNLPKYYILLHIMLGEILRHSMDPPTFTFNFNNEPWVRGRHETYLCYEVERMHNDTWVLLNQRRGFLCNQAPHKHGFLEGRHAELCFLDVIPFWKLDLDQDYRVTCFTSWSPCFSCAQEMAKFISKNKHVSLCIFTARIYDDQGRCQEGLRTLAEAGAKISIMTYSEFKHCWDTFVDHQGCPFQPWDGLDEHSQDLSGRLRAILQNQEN
Peptidyl-prolyl cis-trans isomerase NIMA-interacting 1 (Homo sapiens), sequence (Q13526 whole entry, looked up): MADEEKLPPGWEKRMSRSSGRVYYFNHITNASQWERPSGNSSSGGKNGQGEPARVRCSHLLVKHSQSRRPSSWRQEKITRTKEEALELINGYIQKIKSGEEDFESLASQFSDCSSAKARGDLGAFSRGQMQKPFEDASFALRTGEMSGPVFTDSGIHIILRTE
phosphoglycerate mutase (Leishmania major), sequence (Q4Q090 1-553): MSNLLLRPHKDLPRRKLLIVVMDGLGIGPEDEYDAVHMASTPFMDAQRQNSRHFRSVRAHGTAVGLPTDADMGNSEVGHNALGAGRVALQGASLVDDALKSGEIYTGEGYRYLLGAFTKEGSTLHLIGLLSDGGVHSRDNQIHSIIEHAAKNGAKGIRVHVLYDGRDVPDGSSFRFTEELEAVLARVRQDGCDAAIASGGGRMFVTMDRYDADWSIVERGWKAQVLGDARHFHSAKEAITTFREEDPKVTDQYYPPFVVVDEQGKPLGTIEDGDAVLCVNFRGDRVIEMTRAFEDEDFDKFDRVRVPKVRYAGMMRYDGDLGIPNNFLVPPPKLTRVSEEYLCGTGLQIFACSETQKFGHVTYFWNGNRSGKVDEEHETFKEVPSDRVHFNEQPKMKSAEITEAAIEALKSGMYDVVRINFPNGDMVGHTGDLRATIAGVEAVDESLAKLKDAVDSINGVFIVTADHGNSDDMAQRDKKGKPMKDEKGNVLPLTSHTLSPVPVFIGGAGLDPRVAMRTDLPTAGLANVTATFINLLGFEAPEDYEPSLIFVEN
Glucocorticoid receptor (Homo sapiens), sequence (P04150 whole entry, looked up): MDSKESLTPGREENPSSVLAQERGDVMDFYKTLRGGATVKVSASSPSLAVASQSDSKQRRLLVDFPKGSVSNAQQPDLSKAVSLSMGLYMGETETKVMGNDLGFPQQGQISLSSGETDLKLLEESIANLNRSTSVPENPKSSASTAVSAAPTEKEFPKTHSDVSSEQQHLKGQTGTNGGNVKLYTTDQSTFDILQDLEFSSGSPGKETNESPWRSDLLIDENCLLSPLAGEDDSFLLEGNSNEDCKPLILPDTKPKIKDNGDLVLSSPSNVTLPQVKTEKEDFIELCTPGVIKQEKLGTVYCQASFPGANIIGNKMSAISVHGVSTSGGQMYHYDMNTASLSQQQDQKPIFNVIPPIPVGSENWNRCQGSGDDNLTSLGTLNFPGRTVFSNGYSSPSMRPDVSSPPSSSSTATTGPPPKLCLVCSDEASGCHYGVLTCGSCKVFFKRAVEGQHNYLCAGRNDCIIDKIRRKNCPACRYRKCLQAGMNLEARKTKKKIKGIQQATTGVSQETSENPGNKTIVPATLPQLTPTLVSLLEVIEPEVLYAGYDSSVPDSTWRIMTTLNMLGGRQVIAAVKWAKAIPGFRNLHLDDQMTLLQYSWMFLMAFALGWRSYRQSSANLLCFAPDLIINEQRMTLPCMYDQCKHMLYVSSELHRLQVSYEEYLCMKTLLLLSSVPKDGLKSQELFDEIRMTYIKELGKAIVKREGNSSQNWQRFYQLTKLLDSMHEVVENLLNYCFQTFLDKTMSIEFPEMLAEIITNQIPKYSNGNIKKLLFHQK
Galactokinase (Homo sapiens), sequence (P51570 whole entry, looked up): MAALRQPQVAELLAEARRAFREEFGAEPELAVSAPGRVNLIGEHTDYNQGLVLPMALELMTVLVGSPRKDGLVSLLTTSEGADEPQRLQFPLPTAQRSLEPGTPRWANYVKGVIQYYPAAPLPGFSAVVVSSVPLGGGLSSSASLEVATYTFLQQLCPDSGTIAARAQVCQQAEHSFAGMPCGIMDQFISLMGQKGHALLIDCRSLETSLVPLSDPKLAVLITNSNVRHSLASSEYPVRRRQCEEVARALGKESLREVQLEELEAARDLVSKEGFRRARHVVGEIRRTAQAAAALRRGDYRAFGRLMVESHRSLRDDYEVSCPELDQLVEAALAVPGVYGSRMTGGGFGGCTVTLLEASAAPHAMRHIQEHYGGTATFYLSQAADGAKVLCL

Turning to `CC(O)C(=O)O` (stereo not given), the compound was classed as inactive in experiment [1] and in experiment [4]. The Potency result in [2], in experiment [3] and in experiment [5] was “inactive” throughout.
In the case of `CCCCCCCCCCCCCCCCOP(=O)([O-])OCC[N+](C)(C)C`, the outcome in experiment [1] was inactive. Further, the Potency result in experiment [2] is “inactive”.
In the case of `CCCn1c(=O)[nH]c(=O)c2[nH]cnc21`, the compound was called inactive in [6], in experiment [8], in experiment [9], in experiment [10], in [11] and in [12]. The compound was called inactive in experiment [13] and in experiment [14]. Also, the Potency entry in [7], in experiment [2] and in experiment [15] was “inactive” throughout. Further, the viability change in experiment [8] amounted to 7.08%.
In the case of `CC/C(=C(/CC)c1ccc(O)cc1)c1ccc(O)cc1`, the outcome in experiment [1] was inactive. Besides, the Potency in experiment [5] was 44.7 µM (active) and 39.8 µM (active). Besides, in experiment [16], the activation is -20.1% (inactive).
Regarding `C=CCc1ccc(O)c(OC)c1`, the call in experiment [1] and in experiment [4] was inactive. Moreover, the Potency result in experiment [2] and in experiment [3] was “inactive” in each case.
Turning to `CCn1cc(C(=O)O)c(=O)c2cnc(N3CCCC3)nc21`, the outcome in experiment [1] was inactive. In addition, in [2], the Potency result was “inactive”.
In the case of `CC[N+](CC)(CCNC(=O)C(=O)NCC[N+](CC)(CC)Cc1ccccc1Cl)Cc1ccccc1Cl`, the compound was classed as inactive in experiment [1] and in experiment [17]. In experiment [2], the Potency entry was “inactive”.
`CC(=O)O[C@H]1C[C@@H]2CC[C@@H]3[C@H](CC[C@@]4(C)[C@H]3C[C@H]([N+]3(C)CCCCC3)[C@@H]4OC(C)=O)[C@@]2(C)C[C@@H]1[N+]1(C)CCCCC1`: the compound was classed as inactive in [6], in experiment [8], in experiment [9], in experiment [12], in experiment [13] and in experiment [14]. Further, the Potency result in experiment [7] and in experiment [15] was “inactive” throughout. Besides, the viability change in [8] is -0.593%.
As to `COC1=CC(=O)C[C@@H](C)[C@]12Oc1c(Cl)c(OC)cc(OC)c1C2=O`, the outcome in experiment [1] and in [4] was inactive. Besides, the Potency entry in experiment [2] is “inactive”. In addition, the activation in experiment [16] is -8.46% (inactive).
For `CC(C)(CO)[C@@H](O)C(=O)NCCCO`, the result in experiment [1] and in [17] was inactive. For the same compound, the Potency result in [2] is “inactive”.
`COc1c(C)c2c(c(O)c1C/C=C(\C)CCC(=O)O)C(=O)OC2`: the outcome in experiment [1] and in [17] was inactive. The Potency entry in experiment [2] was “inactive”.
Take `NC(CS)C(=O)O` (stereo not given): the outcome in experiment [1] was inactive. Also, the Potency result in [2] was “inactive”.
With `C[C@@H]1CN(CCCn2c3ccccc3c3ccccc32)C[C@H](C)N1`, the outcome in experiment [1] and in experiment [17] was inactive. In experiment [2], the Potency entry was “inactive”.
Turning to `C[C@H]1C[C@H]2[C@@H]3CCC4=CC(=O)C=C[C@]4(C)[C@@]3(Cl)[C@@H](O)C[C@]2(C)[C@@]1(O)C(=O)CO`, the result in experiment [1] and in [4] was inactive. Besides, the Potency entry in experiment [2] was “inactive”.
In the case of `CN1CCN(CCCN2c3ccccc3Sc3ccc(S(=O)(=O)N(C)C)cc32)CC1`, in [1], the result was inactive. The Potency result in experiment [2] is “inactive”.

The values above are taken from PubChem BioAssay (NCATS).
